# Results from the supplement of paper PMC6555819.
# Key:
# Experiment in all cases: PBM binding z-score (relative to random genomic background probes); higher = stronger binding; sequences stand for … in GC…GCGATTGACAGCGTAGAATGAAGG
# [1] = test system: FXR:RXRa (NR concentration 270 nM, RXRa partner concentration 90 nM)
# How it was run: (§1)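 Binding buffer was PBS pH 7.4 with 2% milk, 0.02% Triton X-100, 1 mM DTT, 0.2 mg/mL BSA and 0.4 mg/ml salmon testes DNA. In it, ligand-free nuclear receptor dimers were incubated 1 h on custom Agilent 4×180K protein-binding microarrays carrying double-stranded probes. Antibodies against each partner (one per run) detected binding, and z-scores were calculated against random background probes after regression normalization of scanned fluorescence.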
# [2] = test system: LXRa:RXRa (NR concentration 270 nM, RXRa partner concentration 90 nM)
# How it was run: as §1
# [3] = test system: LXRa homodimer (NR concentration 270 nM)
# How it was run: as §1
# [4] = test system: LXRb:RXRa (NR concentration 270 nM, RXRa partner concentration 90 nM)
# How it was run: as §1
# [5] = test system: LXRb homodimer (NR concentration 270 nM)
# How it was run: as §1
# [6] = test system: PPARa:RXRa (NR concentration 270 nM, RXRa partner concentration 90 nM)
# How it was run: as §1
# [7] = test system: PPARg:RXRa (NR concentration 180 nM, RXRa partner concentration 90 nM)
# How it was run: as §1
# [8] = test system: PPARg:RXRa 270nM:90nM, anti-RXR (NR concentration 270 nM, RXRa partner concentration 90 nM)
# How it was run: as §1
# [9] = test system: PPARg:RXRa 30nM:10nM, anti-RXR (NR concentration 30 nM, RXRa partner concentration 10 nM)
# How it was run: as §1
# [10] = test system: PPARg:RXRa 90nM:30nM, anti-RXR (NR concentration 90 nM, RXRa partner concentration 30 nM)
# How it was run: as §1
# [11] = test system: PPARg:RXRa DBDmut IVT, anti-RXR (DBD mutation: RXRa K156A/R161A, NR concentration 270 nM, RXRa partner concentration 90 nM)
# How it was run: as §1
# [12] = test system: PPARg:RXRa IVT, anti-PPARg (NR concentration 270 nM, RXRa partner concentration 90 nM)
# How it was run: as §1
# [13] = test system: PPARg DBDmut:RXRa IVT, anti-PPARg (DBD mutation: PPARg1 K132A/R137A, NR concentration 270 nM, RXRa partner concentration 90 nM)
# How it was run: as §1
# [14] = test system: PPARg DBDmut IVT, anti-PPARg (DBD mutation: PPARg1 K132A/R137A, NR concentration 270 nM)
# How it was run: as §1
# [15] = test system: PPARg homodimer (NR concentration 180 nM)
# How it was run: as §1
# [16] = test system: PXR:RXRa (NR concentration 270 nM, RXRa partner concentration 90 nM)
# How it was run: as §1
# [17] = test system: PXR homodimer (NR concentration 270 nM)
# How it was run: as §1
# [18] = test system: RARa:RXR (NR concentration 270 nM, RXRa partner concentration 90 nM)
# How it was run: as §1
# [19] = test system: RARa homodimer (NR concentration 270 nM)
# How it was run: as §1
# [20] = test system: RARb:RXRa (NR concentration 270 nM, RXRa partner concentration 90 nM)
# How it was run: as §1
Sequence,PBM binding z-score [1],PBM binding z-score [2],PBM binding z-score [3],PBM binding z-score [4],PBM binding z-score [5],PBM binding z-score [6],PBM binding z-score [7],PBM binding z-score [8],PBM binding z-score [9],PBM binding z-score [10],PBM binding z-score [11],PBM binding z-score [12],PBM binding z-score [13],PBM binding z-score [14],PBM binding z-score [15],PBM binding z-score [16],PBM binding z-score [17],PBM binding z-score [18],PBM binding z-score [19],PBM binding z-score [20]
ATCGAAAGGTCGTGAGGCGAGTATACAGAAAGGC,5.83,4.11,0.273,3.21,0.391,5.07,3.85,4.18,1.56,2.61,0.466,1.91,1.82,1,1.5,2.96,0.0504,3.69,0.41,4.1
ATCGACAGGTCGACGAGGTGAGTATACACCGTTT,0.539,0.314,-0.541,0.288,-0.436,1.42,1.11,0.392,0.0912,-0.0285,-0.262,0.929,0.221,0.384,0.58,0.461,-0.437,1.54,0.5,1.53
TGAATGAGGTTATAGATCAGGGAACGTGGCGTCG,1.56,1.48,-0.163,0.762,0.262,2.84,2.57,3.62,2.18,3.73,1.18,1.89,1.37,0.361,1.11,0.894,0.211,1.58,0.661,1.34
CCAACTGGGCCACGAAAGGTCATTGATTCAGTGA,3.69,5.09,4.15,4.41,0.134,4.75,4.7,4.74,1.7,3.62,5.74,5.79,-0.114,-0.318,3.56,5.23,1.31,5.31,1.12,4.02
CCGAGTAGGTTCTGGGGCATTCAGGCAACGGTGA,-0.196,-0.351,-0.153,-0.391,-0.906,0.158,-0.108,0.645,-0.76,0.156,1.08,1.69,-1.23,-1.34,0.223,-0.868,-0.237,-0.69,-0.226,0.00361
GCTAGCAGGCCATTTGGGTAACTCAATGACGGGC,-0.758,-0.699,-0.371,-0.899,-0.88,-0.267,0.519,-0.594,-0.844,-0.634,1.07,0.155,-0.238,-1.22,-0.806,-0.696,-0.721,-0.454,-1.37,-0.258
CCTACTGGGGCAAAAAGGTCATTGATGCCGATAA,3.82,4.34,2.86,3.92,0.284,4.96,4.68,5.28,2.57,4.43,4.52,5.48,0.778,1.73,5.37,5.17,5.54,5.35,2.82,4.08
CGAACTAGTTCATCCAGGACAGTGAATACATTGA,0.527,0.53,0.205,0.693,-0.0526,0.838,0.619,0.145,0.0881,0.329,1.33,0.831,0.796,0.456,0.323,1.64,2.98,1.06,0.65,1.53
TCATATAGGTAAATGCTAGGTCAAAGTCCGATCT,1.83,3.8,5.26,2.45,0.769,2.57,1.76,2.81,3.96,3.47,4.1,3.27,0.472,1.99,1.7,1.98,1.11,2.7,1.22,1.88
TCTATTAGTTGATTAGGTCAACCGAAACAGCGGA,1.7,2,1.49,2.02,1.35,2.94,1.16,3.19,3.91,3.59,2.89,3.1,1.43,1.8,2.28,2.03,0.923,2.56,1.9,2.73
ATCGAAAGGTCGAGGGGAGTATAGAGAAAGGGAA,4.46,3.49,0.308,2.92,1.64,4.58,2.97,3.17,1.13,2.36,0.44,1.72,1.88,1.27,1.83,2.27,0.897,3.24,1.45,3.97
GGAACGAGGGCATTCGATTTGATAGCATGGCGAT,0.98,0.589,-0.512,0.472,-0.24,1.49,1.13,1.23,0.159,0.731,3.33,2.39,0.437,-0.411,0.257,0.991,0.161,0.538,-0.351,1.96
ACTAGCAGGCTAAGTTTGGGTCACTCAAACAAAG,-0.0373,-0.132,-0.315,0.424,-0.557,1.28,-0.0855,0.315,-0.575,-0.155,0.316,0.557,-0.411,-0.519,-0.136,0.49,-0.438,1.31,-0.552,1.17
CGTCCAAGGTCAGAGAGGTCAGTGGATGCCGAGT,6.14,5.17,3.43,4.38,0.285,4.94,3.46,4.26,1.09,2.58,2.81,3.74,0.146,0.0263,3.71,6.17,11.7,5.33,0.8,5.38
TAGCCTAGGTCATTGGGCCAGTCTAGTACGCATC,3.99,3.21,0.181,1.78,0.0728,3.41,3.3,3.25,0.536,2.3,2.31,3.52,-0.286,-0.617,1.58,1.19,-0.0454,1.82,-0.767,3.53
CAGCCTAGGTCAGGGTCAGTATAGGAGGAACGTT,3.28,2.28,0.154,2.3,-0.746,3.73,2.37,2.52,0.577,1.52,1.2,2.57,0.511,-0.598,1.63,2.38,0.127,3.04,0.15,4.31
TCATATAGGTAAATGCTAGGTGTAAGTCCGATCT,0.454,0.941,0.2,0.659,-0.0969,1.05,0.749,2.17,3.9,2.97,3.8,1.94,0.286,1.15,0.2,0.655,-0.0284,0.00446,1.01,0.377
TCTAGTTGTTCACGGAGGTCACACACGACGGGTA,2.82,3.29,2.83,3.17,0.94,3.66,1.84,2.89,3.43,3.07,1.73,2.51,0.302,1.32,2.67,4.27,1.07,4.45,1.31,3.37
GCTGCTAGGTCAACCGATGGTCAGCTAAAGCTCG,3.72,2.83,-0.00824,1.67,-0.103,3.53,2.64,3,0.428,1.82,4.93,4.21,-0.16,-0.394,1.63,1.43,-0.956,2.99,-0.609,4.22
ACTCGGAGGACAAAGGTCAGCGCTACGCCAGTGA,4.44,4.2,1.62,3.51,0.168,5.24,8.05,7.77,7.19,8.33,0.977,3.82,0.281,-0.509,4.7,3.99,0.485,5.21,1.94,4.73
TTACCAACGTGAAGGTCGTTGATCCCTCTGTAGA,1.87,1.9,0.292,1.88,-0.33,1.35,0.00743,0.541,0.511,0.656,0.422,-0.0578,-0.0855,-0.0405,0.497,1.42,0.561,1.13,-0.198,0.811
TCTAGCAGGCCAGTGGGTCACTCAAGAGGTACGG,0.165,0.09,-0.387,0.111,-1.21,1.83,1.59,2.19,1.78,2.09,2.62,3.66,-0.249,-0.535,-0.0883,0.324,-0.497,1.16,-0.945,1.48
TAGCCTAGGTCATTCAGGGGCCAGTATTGAAAGC,4.17,3.5,0.907,3.03,0.763,3.43,1.63,2.22,0.291,1.32,1.67,2.66,-0.277,-0.0243,2.68,2.72,-0.361,3.99,-0.562,3.8
AGAATGTGGTTAAGATCAGGGAAACAGAATACAT,0.33,-0.14,0.153,0.27,0.174,0.172,0.496,0.291,0.299,-0.247,-0.145,0.0486,0.832,0.677,0.635,0.308,0.679,0.217,0.647,0.103
CCTACTGGGCTATTCAGAGGTCATTGATCATATG,2.44,4.58,7.28,3.7,0.414,3.44,1.17,2.73,0.812,1.97,2.84,2.73,0.261,0.0805,2.7,4.9,2.27,4.54,0.714,2.79
ACTAGCAGGCCAAGTTTGGGTCACGCAAACAAAG,1.01,0.518,-0.2,1.33,-0.873,2.27,0.556,1.04,-0.0172,0.546,1.23,1.63,-0.285,-0.284,0.631,1.61,-0.0621,2.51,-0.0801,2.33
GGTTGTAGATCAAGGTTAAGAAAGACTAAGCTAA,0.73,1.3,0.323,1.19,0.361,1.5,0.938,1.63,0.752,1.31,0.74,1.03,0.337,0.177,1.28,0.988,0.866,1.16,1.7,1.17
TCTAATTGGTCACGGAGGTCACACACGACGGGTA,3.62,4,2.74,3.75,1.6,4.35,4.51,5.01,4.41,5.06,2.78,4.04,1.67,1.69,3.37,4.81,1.7,4.76,2.23,4.2
